# Measurements taken from publication PMC5540273 (PLoS ONE, 2017).
# System: TESK1
# Details: concentration: 1 μM, replicates: in singlicate; n = 1
# 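Further: KINOMEscan kinase panel screen.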
row,SMILES,%Inh
1,Cn1cc(-c2ccc3c(c2)CCN3C(=O)Cc2cccc(Cl)c2)c2c(N)ncnc21 [GSK2606590],52%
2,COc1ccc(-c2coc3ccc(-c4nnc(SCc5ccc(OC)c(C(F)(F)F)c5)o4)cc23)cc1,0%
3,CCS(=O)(=O)c1ccc(OC)c(Nc2nccc(-c3c(-c4cccc(NC(=O)c5c(F)cccc5F)c4)nn4ncccc34)n2)c1 [GSK326180],2%
4,O=C(Nc1cccc(-c2nn3ccccc3c2-c2ccnc(Nc3cccc(C(F)(F)F)c3)n2)c1)c1c(F)cccc1F [GSK292658],0%
5,NCCCC(NC(=O)c1cc(Br)c(-c2ccnc3[nH]ccc23)s1)c1ccccc1.O=C(O)C(F)(F)F.O=C(O)C(F)(F)F (stereo not shown) [GSK1287544],16%
6,CC(=O)Nc1nc2cnc(Nc3cc(NC(=O)c4cccc(C5(C#N)CC5)c4Cl)ccc3C)nc2s1,0%
7,COc1ccc(CNC(=O)NC2CCN(c3ccnc(Nc4ccc(F)cc4)n3)CC2)cc1 [GSK1379788],2%
8,Clc1ccc(-c2nn3ncccc3c2-c2ccnc(Nc3ccc4c(c3)OCCO4)n2)cc1 [GW829116],11%
9,CC(C)(C)c1ccc2nccc(Nc3cccc(O)c3)c2c1 [GW856795],0%
10,COc1cc(Nc2nccc(N3CCC(NC(=O)Nc4cccc(C(C)=O)c4)C3)n2)cc(OC)c1OC (stereo not shown) [GSK1379753],1%
11,COc1cc(Nc2nccc(-c3c(-c4cccc(NC(=O)c5c(F)cccc5F)c4)nn4ccccc34)n2)cc(OC)c1OC [GSK323521],36%
12,COc1cccc(NC(=O)NC2CCN(c3ccnc(Nc4cc(OC)c(OC)c(OC)c4)n3)C2)c1 (stereo not shown) [GSK1379763],1%
13,O=C(O)C(F)(F)F.O=C(O)C(F)(F)F.O=c1[nH]ccc2nc(N[C@@H]3CCCNC3)nc(Nc3ccc(S(=O)(=O)N4CCOCC4)cc3)c12 [GSK2177277],0%
14,CCCCc1nn2ncccc2c1-c1ccnc(Nc2ccc(N3CCN(C)CC3)cc2)n1 [GW684941],39%
15,CN(c1ccc(NC(=O)Nc2cc(C(F)(F)F)ccc2F)cc1)c1ccnc(Nc2ccc(S(N)(=O)=O)cc2)n1 [GW809893],75%
16,Nc1ncc(-c2cccnc2)c2scc(-c3ccc4c(c3)CCN4C(=O)Cc3ccccc3)c12 [GSK683281],33%

row,SMILES,%Inh
1,Cc1ccc(C(=O)Nc2ccc(Nc3ccnc4cc(-c5nccs5)ccc34)cc2O)cc1.Cl [GW494702],15%
2,COc1cc(Nc2nccc(N3CCC(NC(=O)c4cc5ccccc5s4)C3)n2)cc(OC)c1OC (stereo not shown) [GSK1379760],9%
3,O=C(Nc1cccc(-c2nn3ccccc3c2-c2ccnc(Nc3cccc(F)c3)n2)c1)c1c(F)ccc(F)c1Cl [GSK357952],0%
4,CN(C)Cc1ccc(-c2ccc3c(Nc4ccc(Oc5ccccn5)cc4)ccnc3c2)o1 [GW567148],0%
5,CNC(=O)c1ccccc1Nc1nc(Nc2ccc(N3CCOCC3)cc2)ncc1Cl.Cl [GSK1576028],26%
6,Cl.Cl.NCC(NC(=O)c1cc(-c2ccccc2)c(-c2ccnc3[nH]ccc23)s1)c1ccccc1 (stereo not shown) [GSK1321561],16%
7,COc1ccc(Nc2nccc(N3CCC(NC(=O)Nc4cccc(OC)c4)C3)n2)cc1 (stereo not shown) [GSK1379742],36%
8,COC(=O)Nc1nc2cc(Oc3ccc(NC(=O)Nc4cc(C(F)(F)F)ccc4F)cn3)ccc2[nH]1.Cl.Cl [GW681170],10%
9,O=C(Nc1n[nH]c2cc(-c3ccoc3)ccc12)C1CC1 [SB-738481],0%
10,CSc1cccc2c(-c3ccncn3)c(-c3ccc(F)cc3)nn12 [GW514786],31%
11,c1ccc(Oc2ccc(Nc3ccnc4cc(-c5ccc(CNCCN6CCOCC6)o5)ccc34)cc2)nc1 [GW567145],3%
12,Nc1ncnc2c1nc(-c1ccccc1)n2-c1ccccc1 [SKF-97293],19%
13,Cl.c1ccc(-c2ccc3c(Nc4ccc5[nH]ccc5c4)ccnc3c2)nc1 [GW440138],23%
14,Cl.NC(=O)c1cccc(Nc2nccc(Nc3ccc(Oc4c(Cl)cccc4Cl)c(Cl)c3)n2)c1 [GW659009],0%
15,Cc1occc1-c1ncc(OC[C@@H](N)Cc2c[nH]c3ccccc23)cc1-c1ccc2[nH]nc(C)c2c1.O=C(O)C(F)(F)F [GSK682037],19%
